This is an account of results in PubChem BioAssay (NCATS).

Molecules are shown by their SMILES. Records with an inconclusive call do not appear. A call without a number means that no potency is given here. Active and inactive are the calls of the source. Calls come from the whole dose curve; as a rule, active = well fitted inhibition curve with a large enough effect; inconclusive = small, poorly fitted or top-dose-only effect; inactive = flat fitted curve, though single readings scatter.
Potency is the fitted concentration of half-maximal effect.

The first assay has as its system MCC-26. Briefly: qHTS assay to identify novel small-molecules to repurpose for Merkel cell carcinoma treatment (AID 1296009). Note: nearly all actives have a fitted effect of over 60% in size. The settings on record: MCC and control cell lines, CellTiter-Glo viability, 72 h; series mostly up to 46 µM. In short, it runs like this: (§1)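 After compound transfer in DMSO, plates were kept 72 hr at 37 degree celsius. Luminescent ATP signal from CellTiter-Glo served as viability measure, normalized against DMSO and no-cell controls.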
In the case of `O=c1[nH]c(=O)n([C@H]2CCCO2)cc1F`, the Potency entry is “inactive”.
Still for that read-out and setting: then `COC(=O)CCc1ccc(OCC(O)CNC(C)C)cc1` (stereo not drawn), with “inactive”; and `Cc1cc2c(cc1CC(=O)c1sccc1S(=O)(=O)Nc1onc(C)c1Cl)OCO2`, with “inactive”.
On the same count and under the same terms, then `CC(C)(C)NC(=O)[C@@H]1CN(Cc2cccnc2)CCN1C[C@@H](O)C[C@@H](Cc1ccccc1)C(=O)N[C@H]1c2ccccc2C[C@H]1O`, with “inactive”.
Consider `CCCCS(=O)(=O)N[C@@H](Cc1ccc(OCCCCC2CCNCC2)cc1)C(=O)O`, for which the Potency entry is “inactive”.
The same measure, in the same setting: under `Cc1onc(-c2c(Cl)cccc2Cl)c1C(=O)N[C@@H]1C(=O)N2[C@@H]1SC(C)(C)[C@@H]2C(=O)O` stands “inactive”; under `CN1CCN(C(c2ccccc2)c2ccccc2)CC1`, “inactive”; under `O=C(O)CNC(=O)c1ccccc1`, “inactive”.
On the same count and under the same terms, then `COC(=O)[C@@H]1CC2=CC(=O)CC[C@]2(C)[C@@]23O[C@@H]2C[C@@]2(C)[C@@H](CC[C@@]24CCC(=O)O4)[C@H]13`, with “inactive”.
`NC(CS)C(=O)O` (stereo not drawn): the Potency result was “inactive”.
Regarding `CN(C)CCOc1ccccc1Cc1ccccc1`, the Potency entry is “inactive”.
The same measure, in the same setting: then `CCOC(=O)OC(C)OC1=C(C(=O)Nc2ccccn2)N(C)S(=O)(=O)c2ccccc21` (stereo not drawn), with “inactive”; and `N[C@H](Cc1c[nH]c2ccccc12)C(=O)O`, with “inactive”; and `C[C@H](O)C(=O)Nc1c(I)c(C(=O)NC(CO)CO)c(I)c(C(=O)NC(CO)CO)c1I`, with “inactive”.
Same read-out and setting: then `CC(C)COC(=O)c1ccc(N)cc1`, with “inactive”; and `Cc1ccc(C(=O)C(C)CN2CCCCC2)cc1` (stereo not drawn), with “inactive”.
Same read-out and setting: under `CC1(C)O[C@@H]2[C@@H](CO[C@@]3(COS(N)(=O)=O)OC(C)(C)O[C@@H]23)O1` stands “inactive”; under `CCN(CCCCOC(=O)c1ccc(OC)c(OC)c1)C(C)Cc1ccc(OC)cc1` (stereo not drawn), “inactive”; under `CN=C(NC#N)Nc1ccc(C2=NNC(=O)CC2C)cc1` (stereo not drawn), “inactive”.
With `Cc1nc2n(c(=O)c1CCN1CCC(c3noc4cc(F)ccc34)CC1)CCC[C@H]2O`, the Potency result was “inactive”.

In the next assay the test system is MKL-1. Described as above. To be noted: MCC and control cell lines, CellTiter-Glo viability, 72 h; series mostly up to 46 µM. In short, it runs like this:
as §1
In general terms: Cellular ATP, detected with luciferase, serves as a proxy for viable cell number.
With `COc1ccc(C2C(=O)c3ccccc3C2=O)cc1`, the Potency entry is “inactive”.
Still for that read-out and setting: under `Cc1c(N(C)CS(=O)(=O)O)c(=O)n(-c2ccccc2)n1C` stands “inactive”.
Still for that read-out and setting: then `OC[C@H]1O[C@H](O[C@]2(CCl)O[C@H](CCl)[C@@H](O)[C@@H]2O)[C@H](O)[C@@H](O)[C@H]1Cl`, with “inactive”; and `C[C@H](CCC(=O)O)[C@H]1CC[C@H]2[C@@H]3C(=O)C[C@@H]4CC(=O)CC[C@]4(C)[C@H]3CC(=O)[C@]12C`, with “inactive”; and `Cc1cc(O)c(C(C)C)cc1Cl`, with “inactive”.
Still for that read-out and setting: then `O=C1c2ccccc2C(=O)C1c1ccccc1`, with “inactive”; and `Cc1ncc(CSSCc2cnc(C)c(O)c2CO)c(CO)c1O`, with “inactive”; and `NC[C@H]1O[C@H](O[C@H]2[C@H](O)[C@@H](O[C@H]3O[C@H](CO)[C@@H](O)[C@H](N)[C@H]3O)[C@H](N)C[C@@H]2N)[C@H](N)[C@@H](O)[C@@H]1O`, with “inactive”.
Turning to `Cc1ccc(Nc2c(F)cccc2Cl)c(CC(=O)O)c1`, the Potency result was “inactive”.
The same measure, in the same setting: then `CC(=O)O[C@]1(C(C)=O)CC[C@H]2[C@@H]3C[C@H](C)C4=CC(=O)CC[C@]4(C)[C@H]3CC[C@@]21C`, with “inactive”; and `CC(=O)OCC(=O)[C@@]1(O)[C@H](C)C[C@H]2[C@@H]3CCC4=CC(=O)C=C[C@]4(C)[C@@]3(F)[C@@H](O)C[C@@]21C`, with “inactive”; and `CC(=O)N(O)CCCCCNC(=O)CCC(=O)N(O)CCCCCNC(=O)CCC(=O)N(O)CCCCCN`, with 3.35 µM (active).
Same read-out and setting: under `CN1[C@@H]2CC[C@H]1CC(OC(=O)c1c[nH]c3ccccc13)C2` (stereo partly drawn) stands “inactive”; under `CC(O)(P(=O)(O)O)P(=O)(O)O`, “inactive”; under `Cc1c(C(C)C)c(=O)n(-c2ccccc2)n1C`, “inactive”.
Same read-out and setting: then `CCCCC(=O)O[C@]1(C(=O)CO)CC[C@H]2[C@@H]3CCC4=CC(=O)CC[C@]4(C)[C@H]3[C@@H](O)C[C@@]21C`, with “inactive”.
`O=c1[nH]c(=O)n([C@H]2CCCO2)cc1F`: the Potency entry is “inactive”.
On the same count and under the same terms, under `COC(=O)CCc1ccc(OCC(O)CNC(C)C)cc1` (stereo not drawn) stands “inactive”; under `Cc1cc2c(cc1CC(=O)c1sccc1S(=O)(=O)Nc1onc(C)c1Cl)OCO2`, “inactive”; under `CC(C)(C)NC(=O)[C@@H]1CN(Cc2cccnc2)CCN1C[C@@H](O)C[C@@H](Cc1ccccc1)C(=O)N[C@H]1c2ccccc2C[C@H]1O`, “inactive”.
In the case of `CCCCS(=O)(=O)N[C@@H](Cc1ccc(OCCCCC2CCNCC2)cc1)C(=O)O`, the Potency entry is “inactive”.
Still for that read-out and setting: under `Cc1onc(-c2c(Cl)cccc2Cl)c1C(=O)N[C@@H]1C(=O)N2[C@@H]1SC(C)(C)[C@@H]2C(=O)O` stands “inactive”.
The same measure, in the same setting: under `CN1CCN(C(c2ccccc2)c2ccccc2)CC1` stands “inactive”.
